Measurements taken from PubChem BioAssay AID652031 (The Scripps Research Institute Molecular Screening Center, 2013).
Hit rate of the full screen: of about 16,000 compounds, about 70 (0.4%) were called active. No stated cut-off is given here; in the data, active means inhibition above about 50%; inactive means the rest. The full list was thinned out, with actives kept by preference.

What follows are compounds tested against Kappa-type opioid receptor (Homo sapiens) (UniProt P41145) (assay: blocks the human kappa opioid receptor, Maybridge compounds (AID 652031)). Settings: OPRK1 cells, antagonist mode, fluorescence readout; at 9 µM; active compounds read high.
Sequence of Kappa-type opioid receptor (Homo sapiens) (P41145 whole entry, looked up): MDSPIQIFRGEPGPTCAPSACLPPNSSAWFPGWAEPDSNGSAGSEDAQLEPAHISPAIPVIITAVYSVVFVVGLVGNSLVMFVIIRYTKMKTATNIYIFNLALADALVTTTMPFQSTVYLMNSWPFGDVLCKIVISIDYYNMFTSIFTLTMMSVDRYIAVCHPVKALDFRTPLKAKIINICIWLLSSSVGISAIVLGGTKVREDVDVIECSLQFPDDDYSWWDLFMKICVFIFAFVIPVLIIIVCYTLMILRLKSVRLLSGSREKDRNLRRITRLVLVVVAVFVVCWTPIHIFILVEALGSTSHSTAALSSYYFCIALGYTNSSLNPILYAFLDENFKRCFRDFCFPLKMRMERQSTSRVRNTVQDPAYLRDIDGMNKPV

Q: COC(=O)c1ccccc1NC(=S)NNC(=O)c1ccc([N+](=O)[O-])cc1 was tested. Which inhibition did it give?
A: 7.8% (inactive)

Q: Which inhibition does the source give for N/C(=N/OC(=O)NC(=O)c1c(Cl)cccc1Cl)c1ccc(F)cc1F here?
A: -5.4% (inactive)

Q: O=C(NNC(=S)Nc1ccc(S(=O)(=O)N2CCCCC2)cc1)c1ccncc1 was tested. Which inhibition did it give?
A: 6% (inactive)

Q: For Cc1oc(-c2ccc(Cl)cc2)cc1C(=O)O/N=C(\N)Cc1nc2cccnc2n1C1CC1, which inhibition is on record?
A: -10.9% (inactive)

Q: COc1ccc(Cc2nc(C(C)(C)C)cs2)cc1 was tested. Which inhibition did it give?
A: 10.7% (inactive)

Q: How did the inhibition turn out when S=C(Nc1cccnc1)N1CCCN(Cc2ccc(Cl)cc2Cl)CC1 was run?
A: 4.7% (inactive)

Q: How did the inhibition turn out when c1ccc(-n2cccc2)c(N2CCCCC2)c1 was run?
A: -9.4% (inactive)

Q: Which inhibition does the source give for Cc1nc(C(F)(F)F)ccc1NC(=O)/C=C\C(=O)O here?
A: -4.6% (inactive)

Q: Cc1ccc(NC(C(=O)O)c2ccccc2)cc1 (stereo unspecified) was tested. Which inhibition did it give?
A: -11.7% (inactive)

Q: For O=C(CCc1ccc(O)cc1)N/N=C/c1cc(Cl)cc(Cl)c1O, which inhibition is on record?
A: 6.4% (inactive)

Q: For CC(C)CCOS(=O)(=O)c1ccc2c(c1)Cc1cc(S(=O)(=O)OCCC(C)C)ccc1-2, which inhibition is on record?
A: -2.5% (inactive)

Q: Which inhibition does the source give for O=C(N/N=C/c1ccc(Cl)cc1Cl)/C(=C/c1cccs1)NC(=O)c1ccccc1 here?
A: 11.5% (inactive)

Q: O=C(O)CCC(=O)Nc1ccc2c(c1)OCCCO2 was tested. Which inhibition did it give?
A: 8.3% (inactive)

Q: For Cc1nn(-c2ccccc2)nc1C(=O)Nc1nnc(C2CC2)s1, which inhibition is on record?
A: 8.4% (inactive)

Q: For CCCc1c(C(=O)O)cnn1-c1ccc(Cl)cc1, which inhibition is on record?
A: -5.5% (inactive)

Q: Which inhibition does the source give for O=C1CCCCC(=O)c2ccccc2N1 here?
A: 7.1% (inactive)

Q: Cc1cc(NC(=O)c2cc(-c3ccccc3)c(C(F)(F)F)s2)no1 was tested. Which inhibition did it give?
A: -1.6% (inactive)

Q: FC(F)(F)c1ccc(/C=N/Nc2nccc(C(F)(F)F)n2)cc1 was tested. Which inhibition did it give?
A: 6.7% (inactive)

Q: Which inhibition does the source give for CC1(C)CC(=O)C(N=Nc2c(F)cccc2F)=C(O)C1 here?
A: -7.3% (inactive)

Q: Which inhibition does the source give for COc1c(/C(N)=N/O)cc(C)c2c1CCC2 here?
A: -7.6% (inactive)

Q: Clc1ccc(CO/N=C/c2nc3ccccc3s2)cc1 was tested. Which inhibition did it give?
A: 16.1% (inactive)

Q: Cc1ccc(/C=c2\sc3nc4ccccc4n3c2=O)o1 was tested. Which inhibition did it give?
A: 53.6% (active)

Q: For O=C(NCc1ccc2c(c1)OCO2)c1sccc1Br, which inhibition is on record?
A: -14.9% (inactive)

Q: Which inhibition does the source give for O=C(c1ccc(Oc2ccc(Cl)cc2)c([N+](=O)[O-])c1)N1CCCC1 here?
A: 4.1% (inactive)

Q: Cc1ccccc1C(=O)NNC(=O)c1ccccc1C1=NCCCN1 was tested. Which inhibition did it give?
A: -4.3% (inactive)

Q: OC(CNCc1ccc2c(c1)OCO2)COc1ccccc1 (stereo unspecified) was tested. Which inhibition did it give?
A: -20.1% (inactive)

Q: How did the inhibition turn out when O=C(OCc1ccco1)c1cnc(Nc2ccc(OC(F)(F)F)cc2)nc1C(F)(F)F was run?
A: 17.4% (inactive)

Q: O=[N+]([O-])c1ccc(CSc2nc3cc(Cl)c(F)cc3[nH]2)cc1 was tested. Which inhibition did it give?
A: -10.8% (inactive)

Q: For CC(N)=NCCc1ccncc1, which inhibition is on record?
A: -6% (inactive)

Q: How did the inhibition turn out when O=[N+]([O-])c1cc(C(F)(F)F)ccc1OCCO was run?
A: 6.7% (inactive)

Q: Which inhibition does the source give for COC(=O)CCN1CCc2cc(N=Nc3ccc(C(F)(F)F)cc3)ccc21 here?
A: 15.2% (inactive)

Q: O=c1cc(-c2ccccc2)cc(-c2ccccc2)o1 was tested. Which inhibition did it give?
A: -11.3% (inactive)

Q: For O=C(O)CC1(CC(=O)Nc2ccccc2-n2cccn2)CCCCC1, which inhibition is on record?
A: 6.9% (inactive)

Q: Which inhibition does the source give for CCOC(=O)CNC(=O)c1ccc(-c2cccc([N+](=O)[O-])c2)o1 here?
A: 9.9% (inactive)

Q: Which inhibition does the source give for Cc1cc(C(=O)NNC(=O)c2cc(C)n(C(C)(C)C)n2)no1 here?
A: 8.1% (inactive)

Q: With Oc1ccccc1C=NCCCN=Cc1ccccc1O as the compound, how does the inhibition read?
A: -15.8% (inactive)
